These results are taken from the supplement of paper PMC8728848.

The entries come from a sample that favours the strongest signals as a whole.

Common to all, as to experiment: glycan array binding signal (z-score within array); higher = stronger binding
Holding throughout (conditions): glycan notation: IUPAC condensed, linker removed

In assay [1] the target is Fuc(a1-2)Gal(b1-3)GalNAc(a1-3)[Fuc(a1-2)]Gal(b1-4)Glc. A digest of the protocol: (§1)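 The binding signal is a Z-score computed within each array. Data were drawn from 3228 arrays in the Consortium for Functional Glycomics database, restricted to those with a known protein sequence. Scores were averaged over arrays of the same protein sequence at different concentrations or buffers, and over linkers, and negative values can be taken as non-binding.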

In assay [2] the target is Fuc(a1-2)Gal(b1-3)GlcNAc(b1-3)[Gal(b1-4)GlcNAc(b1-6)]Gal(b1-4)Glc. A digest of the protocol:
as §1

The target in assay [3] is Fuc(a1-2)[Gal(a1-3)]Gal(b1-4)Glc. A digest of the protocol:
as §1

Assay [4] addresses Fuc(a1-2)[Gal(a1-3)]Gal(b1-4)GlcNAc(b1-2)Man(a1-3)[Fuc(a1-2)[Gal(a1-3)]Gal(b1-4)GlcNAc(b1-2)Man(a1-6)]Man(b1-4)GlcNAc(b1-4)GlcNAc. A digest of the protocol: as §1
Assay [5] deals with Fuc(a1-2)[GalNAc(a1-3)]Gal(b1-4)GlcNAc(b1-2)Man(a1-3)[Fuc(a1-2)[GalNAc(a1-3)]Gal(b1-4)GlcNAc(b1-2)Man(a1-6)]Man(b1-4)GlcNAc(b1-4)GlcNAc. In outline: as §1
Assay [6] addresses Fuc(a1-2)[GalNAc(a1-4)]Gal(b1-4)GlcNAc. In outline:
as §1

Assay [7] addresses Fuc(a1-3)[Gal(b1-4)]GlcNAc(b1-4)Gal(b1-4)[Fuc(a1-3)]GlcNAc(b1-4)Gal(b1-4)[Fuc(a1-3)]GlcNAc. A digest of the protocol:
as §1

A further assay addresses Gal(a1-3)GalNAc. In outline: as §1
Assay [8] concerns the target Gal(b1-3)[Fuc(a1-4)]GlcNAc(b1-3)Gal(b1-4)[Fuc(a1-3)]GlcNAc. A digest of the protocol: as §1
Assay [9] concerns the target Gal(b1-3)[Fuc(a1-4)]GlcNAc(b1-6)GalNAc. A digest of the protocol:
as §1

Assay [10] deals with Gal(b1-3)[Neu5Ac(b2-6)]GalNAc. In outline:
as §1

For assay [11], the target named is Gal(b1-4)GlcNAc(b1-3)Gal(b1-4)GlcNAc(b1-2)Man(a1-3)[Gal(b1-4)GlcNAc(b1-3)Gal(b1-4)GlcNAc(b1-2)Man(a1-6)]Man(b1-4)GlcNAc(b1-4)[Fuc(a1-6)]GlcNAc. A digest of the protocol:
as §1

For assay [12], the target named is Gal(b1-4)GlcNAc(b1-3)Gal(b1-4)GlcNAc(b1-2)[Gal(b1-4)GlcNAc(b1-3)Gal(b1-4)GlcNAc(b1-6)]Man(a1-6)[Gal(b1-4)GlcNAc(b1-3)Gal(b1-4)GlcNAc(b1-2)Man(a1-3)]Man(b1-4)GlcNAc(b1-4)[Fuc(a1-6)]GlcNAc. A digest of the protocol:
as §1

Assay [13] concerns the target Gal(b1-4)GlcNAc(b1-3)Gal(b1-4)GlcNAc(b1-3)Gal(b1-4)GlcNAc(b1-2)[Gal(b1-4)GlcNAc(b1-3)Gal(b1-4)GlcNAc(b1-3)Gal(b1-4)GlcNAc(b1-6)]Man(a1-6)[Gal(b1-4)GlcNAc(b1-3)Gal(b1-4)GlcNAc(b1-3)Gal(b1-4)GlcNAc(b1-2)Man(a1-3)]Man(b1-4)GlcNAc(b1-4)[Fuc(a1-6)]GlcNAc. In outline:
as §1

Assay [14] concerns the target Gal(b1-4)GlcNAc(b1-3)Gal(b1-4)GlcNAc(b1-3)Gal(b1-4)GlcNAc(b1-3)Gal(b1-4)GlcNAc(b1-2)Man(a1-3)[Gal(b1-4)GlcNAc(b1-3)Gal(b1-4)GlcNAc(b1-3)Gal(b1-4)GlcNAc(b1-3)Gal(b1-4)GlcNAc(b1-2)Man(a1-6)]Man(b1-4)GlcNAc(b1-4)[Fuc(a1-6)]GlcNAc. A digest of the protocol:
as §1

The target of assay [15] is Gal(b1-4)GlcNAc(b1-3)Gal(b1-4)GlcNAc(b1-3)Gal(b1-4)GlcNAc(b1-3)Gal(b1-4)GlcNAc(b1-2)[Gal(b1-4)GlcNAc(b1-3)Gal(b1-4)GlcNAc(b1-3)Gal(b1-4)GlcNAc(b1-3)Gal(b1-4)GlcNAc(b1-6)]Man(a1-6)[Gal(b1-4)GlcNAc(b1-3)Gal(b1-4)GlcNAc(b1-3)Gal(b1-4)GlcNAc(b1-3)Gal(b1-4)GlcNAc(b1-2)Man(a1-3)]Man(b1-4)GlcNAc(b1-4)[Fuc(a1-6)]GlcNAc. A digest of the protocol: as §1
Assay [16] addresses Gal(b1-4)GlcNAc(b1-3)Gal(b1-4)GlcNAc(b1-3)Gal(b1-4)GlcNAc(b1-3)Gal(b1-4)GlcNAc(b1-3)Gal(b1-4)GlcNAc(b1-2)[Gal(b1-4)GlcNAc(b1-3)Gal(b1-4)GlcNAc(b1-3)Gal(b1-4)GlcNAc(b1-3)Gal(b1-4)GlcNAc(b1-3)Gal(b1-4)GlcNAc(b1-6)]Man(a1-6)[Gal(b1-4)GlcNAc(b1-3)Gal(b1-4)GlcNAc(b1-3)Gal(b1-4)GlcNAc(b1-3)Gal(b1-4)GlcNAc(b1-3)Gal(b1-4)GlcNAc(b1-2)Man(a1-3)]Man(b1-4)GlcNAc(b1-4)[Fuc(a1-6)]GlcNAc. A digest of the protocol:
as §1

For assay [17], the target named is Gal(b1-4)GlcNAc(b1-3)Gal(b1-4)GlcNAc(b1-3)Gal(b1-4)GlcNAc(b1-3)Gal(b1-4)GlcNAc(b1-3)Gal(b1-4)GlcNAc(b1-3)Gal(b1-4)GlcNAc(b1-2)Man(a1-3)[Gal(b1-4)GlcNAc(b1-3)Gal(b1-4)GlcNAc(b1-3)Gal(b1-4)GlcNAc(b1-3)Gal(b1-4)GlcNAc(b1-3)Gal(b1-4)GlcNAc(b1-3)Gal(b1-4)GlcNAc(b1-2)Man(a1-6)]Man(b1-4)GlcNAc(b1-4)GlcNAc. In outline: as §1
The target of assay [18] is Gal(b1-4)GlcNAc(b1-6)[Gal(b1-3)]GalNAc. A digest of the protocol: as §1
Assay [19] addresses GalNAc(a1-3)GalNAc(b1-3)Gal(a1-4)Gal(b1-4)Glc. In outline: as §1

B1: Gal 8 (Homo sapiens) (protein)
chain: MLSLNNLQNIIYNPVIPYVGTIPDQLDPGTLIVICGHVPSDADRFQVDLQNGSSVKPRADVAFHFNPRFKRAGCIVCNTLINEKWGREEITYDTPFKREKSFEIVIMVLKDKFQVAVNGKHTLLYGHRIGPEKIDTLGIYGKVNIHSIGFSFSSDLQSTQASSLELTEISRENVPKSGTPQLQTVSPSWDLQGHGSETFCSVLWTRVFLEIAFCRPIGLTVASFQSLPFAARLNTPMGPGRTVVVKGEVNANAKSFNVDLLAGKSKDIALHLNPRLNIKAFVRNSFLQESWGEEERNITSFPFSPGMYFEMIIYCDVREFKVAVNGVHSLEYKHRFKELSSIDTLEINGDIHLLEVRSW
As to B1, the “glycan array binding signal (z-score)” value is 0.572 in assay [1]; 0.003 in assay [2]; 4.4 in [3]; 4.31 in [4]; 5.81 in [5]; -0.357 in [6]. Moreover, the “glycan array binding signal (z-score)” value is -0.35 in assay [7]; -0.387 in the assay with Gal(a1-3)GalNAc; -0.39 in assay [8]; -0.355 in [9]; -0.387 in [10]; 3.06 in assay [11]. In addition, the “glycan array binding signal (z-score)” value in assay [12] stood at 6.42; in assay [13], 6.12; in assay [14], 3.61; in assay [15], 5.79; in [16], 5.3; in assay [17], 5.33. For the same molecule, the “glycan array binding signal (z-score)” value is -0.305 in assay [18] and 0.169 in assay [19].
